Laboratory results as given in PubChem BioAssay (EPA / NIEHS).
Inconclusive results are not listed. Active and inactive are the calls of the source. How the source made its calls, unless noted: active means hit-call score of the fitted dose curve at least 0.9, where 1 is the maximum; inactive means score below 0.9.

Tests used:
[1] = CCTE_Mundy_HCI_Cortical_NOG_NeuriteLength: CCTE's Neurite Outgrowth Assay in rat cortical cells for Neurite Length, Mundy Lab (AID 2284213)
How it was run: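 First, rat primary cortical cells were plated and, 2 h later, given test chemical as a 1/10 dilution. Finally, βIII-tubulin immunostaining enabled automated imaging of neurite length.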

[2] = CCTE_Mundy_HCI_Cortical_Synap_Neur_Matur_NeuriteLength: CCTE's Synaptogenesis and Neurite Maturation Assay in rat cortical cells for Neurite Length, Mundy Lab (AID 2284214)
How it was run: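 Neurite length quantified by automated high-content imaging of MAP2, synaptophysin and Hoechst staining. Rat cortical cells received chemical from DIV 7 to DIV 12 […], glial growth arrested by AraC at DIV 5; DMSO baseline.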

[3] = CCTE_Mundy_HCI_Cortical_Synap_Neur_Matur_NeuriteSpotCountPerNeuron: CCTE's Synaptogenesis and Neurite Maturation Assay in rat cortical cells for Neurite Spot Count per Neuron Count, Mundy Lab (AID 2284215)
How it was run: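 High-content imaging counts synaptophysin puncta along MAP2-labelled neurites per neuron after chemical exposure of rat cortical cells from DIV 7 to termination at DIV 12 (AraC added DIV 5). Loss of signal relative to DMSO.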

[4] = TAMU_PeakParms_SingleDonor1434_Chronotropy: Texas A&M University (TAMU) 1.5-hr Human Induced Pluripotent Stem Cell (iPSC)-derived Cardiomyocytes Calcium (Ca+2) Flux Assay for Cardiotoxicity: Chronotropy (changes in peak frequency) (AID 2284217); settings: actives raise or lower the signal
How it was run: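 iPSC-derived cardiomyocytes (single donor 1434) dosed at 0.2, 1, 10 and 100 uM in 0.5% DMSO for 1.5 h at 37C; Ca2+ dye fluorescence gave average beat frequency. Zero-beat points removed; bidirectional fit versus DMSO, POD as EC05.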

[5] = CCTE_Mundy_HCI_Cortical_Synap_Neur_Matur_SynapseCount: CCTE's Synaptogenesis and Neurite Maturation Assay in rat cortical cells for Synapse Count, Mundy Lab (AID 2284218)
How it was run: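 High-content imaging of synaptophysin puncta per MAP2-positive neuron (Hoechst nuclei) in rat cortical cells exposed DIV 7–12 after glial arrest with AraC at DIV 5; decrease relative to DMSO scored.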

[6] = CCTE_Mundy_HCI_hN2_NOG_NeuriteCount: CCTE's Neurite Outgrowth Assay in human hN2 cells for Neurite Count, Mundy Lab (AID 2284219; active means hit-call score of the fitted dose curve at least 0.9, where 1 is the maximum)
How it was run: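 In this morphology assay, hNP1-derived neurons received test chemical 2 h post-plating and were fixed two days later in warm paraformaldehyde/sucrose containing Hoechst 33342. Neurites, labelled by rabbit anti-βIII-tubulin (1:800) and Alexa Fluor-488 (1:500), were counted automatically.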

[7] = CCTE_Mundy_HCI_Cortical_Synap_Neur_Matur_CellBodySpotCount: CCTE's Synaptogenesis and Neurite Maturation Assay in rat cortical cells for Cell Body Spot Count, Mundy Lab (AID 2284223)
How it was run: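 High-content imaging counts synaptophysin puncta on neuronal cell bodies per neuron after MAP2/synaptophysin immunostaining. Rat primary cortical cells, glia arrested with AraC at DIV 5, were exposed DIV 7–12; signal decrease measured against DMSO.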

[8] = CCTE_Mundy_HCI_Cortical_Synap_Neur_Matur_BPCount: CCTE's Synaptogenesis and Neurite Maturation Assay in rat cortical cells for Branch Point Count, Mundy Lab (AID 2284211)
Protocol: CCTE_Mundy_HCI_Cortical_Synap&Neurite_Matur is a multiplexed, cell-based-readout assay that uses rat primary cortical cells with measurements taken at 288.33 hours after chemical dosing in a microplate: 96-well plate.CCTE_Mundy_HCI_Cortical_Synap_Neur_Matur_BPCount is one of eight components of the CCTE_Mundy_HCI_Cortical_Synap&Neurite_Matur assay. It measures synaptogenesis and neurite maturation related to number of branch points using High Content Imaging of fluorescently labelled markers.[…] Using a type of morphology reporter, loss -of-signal activity can be used to understand developmental effects.
Cells are plated onto 96 well plates and allowed 2 hr for attachment to the substrate. At days in vitro (DIV) 5, Cytosine Arabinoside (AraC) is added to arrest glial cell growth. Chemicals are dosed and a media change is performed at DIV 7 of differentiation and is continued through DIV 12 when the experiment is terminated. Cells are fixed with […] and Hoechst Dye. Cells are stained using Millipore Mouse anti-MAP2MAB3418 (1:800) and Millipore Rabbit anti-Synaptophysinsc-1750 (1:250) primary antibodies and Alexa Fluor-488 goat anti-mouse and AlexaFluor-546 goat anti-rabbit secondary antibodies to label neuronal cell nuclei, synapses and neurites. A Cellomics ArrayScan VTi HCS Reader is used for automated image acquisition and analysis of neurite outgrowth.

[9] = CCTE_Mundy_HCI_Cortical_NOG_NeuriteCount: CCTE's Neurite Outgrowth Assay in rat cortical cells for Neurite Count, Mundy Lab (AID 2284212);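 further: cells fixed about two days after chemical exposure began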
How it was run: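 Rat cortical primary cells; compound added 2 h post-plating, 1/10 dilution of working solution. Anti-betaIII-tubulin/AF488 ICC; ArrayScan neurite count vs DMSO.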

[10] = CCTE_Mundy_HCI_Cortical_Synap_Neur_Matur_NeuriteCount: CCTE's Synaptogenesis and Neurite Maturation Assay in rat cortical cells for Neurite Count, Mundy Lab (AID 2284222);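 further: exposure from day 7 to day 12 in vitro with readout at day 12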
How it was run: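 Rat primary cortical cells; AraC added at DIV 5, chemicals dosed with media change at DIV 7 through DIV 12. MAP2/synaptophysin/Hoechst immunostaining, high-content imaging of neurite number; fitted relative to DMSO.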

Measured: outcome

OC[C@@H](O)[C@@H](O)[C@H](O)[C@@H](O)CO
not listed: [8] | [9] | [10]
inactive: all other assays above

CC(CCl)OP(=O)(OC(C)CCl)OC(C)CCl (stereo not given)
not listed: [4] | [6]
inactive: all other assays above
